In PubChem BioAssay one finds composite z-score and z-score data, which are given here for eight molecules.

Assay [1] deals with Wnt5a (protein binding on small-molecule microarray). The assay is described as follows: Wnt5a binders on small-molecule microarray, primary screen, biophysical, 635/667 nm fluorescence (AID 1142).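 Further: fluorescence read at 667 nm with signal to noise per printed feature.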 As to conditions: 635 nm fluorescence, higher = more signal.
The nature of assay [2]: cell viability in Huh7 cells, primary screen, cytotoxicity control for HCV replication inhibitor project, CellTiter-Glo luminescence, basal, 48 h (AID 1143).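 Further: Huh7 hepatoma cells carrying a hepatitis C replication reporter with no stimulus; test concentration not given here.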 As to conditions: Huh7 HCV replicon, higher = more signal, called active from +8 up or from −8 down.
Assay [3] is described as follows: CREB reporter modulators without forskolin, primary screen, cell-based, PC12, CRE-LacZ reporter, unstimulated (AID 1145). The following applies: no forskolin, luminescence, 4.5 h, higher = more signal, called active from +8 up or from −8 down.
A short description of assay [4]: CREB reporter modulators under forskolin, primary screen, cell-based, PC12, CRE-LacZ reporter, forskolin-stimulated (AID 1146).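 Further: PC12 cells with 6xCRE LacZ reporter stimulated by forskolin 10 µM; beta-galactosidase reporter signal reflecting CREB driven transcription.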 The following applies: luminescence, 4.5 h, higher = more signal, called active from +8 up or from −8 down.
In assay [5] the target is Streptavidin (Streptomyces avidinii) (UniProt P22629). The assay is described as follows: streptavidin binders on small-molecule microarray, primary screen, artefact control for SMM compound annotation, biophysical, 635/667 nm fluorescence (AID 1147).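 Further: signal reflects streptavidin binding to arrayed compounds as a control protein.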 The following applies: streptavidin binding, higher = more signal.
Assay [6] in a line: small-molecule binders of probe aInhba, primary screen, biochemical, small-molecule microarray, 635/667 nm fluorescence (AID 1148).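 Further: score merges 667nm spot fluorescence with signal-to-noise for antibody binding to printed compounds.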 As to conditions: higher = more signal.
For assay [7], the target named is Torsin-1A (Homo sapiens) (UniProt O14656). The assay is described as follows: torsin A binders from cell lysate, primary screen, small-molecule microarray, wild-type, 635/667 nm (AID 1149). As to conditions: COS7 hTOR1A-WT lysate, 635 nm fluorescence, higher = more signal.
Assay [8] has the same target. The assay is described as follows: small-molecule binders of mutant TOR1A in lysate, primary screen, cell lysate, small-molecule microarray, COS7 lysate, 635/667 nm fluorescence (AID 1150).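 Further: score pools 667 nm emission and signal to noise measuring lysate protein binding.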 As to conditions: COS7 hTOR1A mutant lysate, 635 nm fluorescence, higher = more signal.
The subject of assay [9] is Sonic hedgehog protein (Shh). The assay is described as follows: small-molecule binders of Shh protein, primary screen, biochemical, small-molecule microarray, 635/667 nm fluorescence (AID 1151).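 Further: Shh protein binding to compounds spotted on small-molecule microarray slides; score combines spot fluorescence intensity with signal-to-noise across triplicate slides.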 The following applies: small-molecule microarray binding, 635 nm fluorescence; higher = more signal.
Assay [10] is described as follows: E. coli DRC41 culture turbidity changes, primary screen, E. coli filamentation inducer project, strain DRC41, OD650, 48 h (AID 1152).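 Further: E. coli MC1000 strain DRC41 lacking acrAB efflux pump and sulA.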 As to conditions: E. coli DRC41 (acrAB sulA), higher = more signal, called active from +8 up or from −8 down.
Assay [11] in a line: small-molecule binders of probe aLefty1, primary screen, biochemical, small-molecule microarray, 635/667 nm fluorescence (AID 1153).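 Further: score merges spot fluorescence with signal-to-noise ratio from the scanned slide images.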 As to conditions: higher = more signal.
Assay [12] can be described thus: PSAC antagonists in infected red cells, primary screen, cell-based, P. falciparum Indochina, OD700, 1 h (AID 1154). As to conditions: P. falciparum Indochina infected RBC osmotic lysis, higher = more signal, called active from +8 up or from −8 down.
Assay [13] is described as follows: PSAC antagonists in infected red cells, primary screen, cell-based, P. falciparum Indochina, OD700, 2 h (AID 1155).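 Further: lysis reports solute entry through the parasite surface anion channel PSAC; channel blockers reduce lysis of infected cells.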 As to conditions: P. falciparum Indochina infected erythrocytes, osmotic lysis OD700; higher = more signal, called active from +8 up or from −8 down.
The nature of assay [14]: osmotic lysis modulators in infected erythrocytes, primary screen, PSAC antagonist project, cell-based, P. falciparum Indochina, OD700, 3 h (AID 1156). The following applies: higher = more signal, called active from +8 up or from −8 down.
The nature of assay [15]: PSAC antagonists in infected red cells, primary screen, cell-based, P. falciparum Indochina, OD700, 18 h (AID 1157). The following applies: P. falciparum Indochina infected erythrocytes, osmotic lysis OD700, 18 h; higher = more signal, called active from +8 up or from −8 down.
Assay [16] can be described thus: modulators of S6 phosphorylation in cells, primary screen, cell-based, A549, cytoblot, luminescence, serum-stimulated (AID 1158).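 Further: serum-stimulated A549 lung adenocarcinoma cells; signal is phosphorylated S6 detected by cytoblot immunostaining with HRP secondary.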 As to conditions: A549 phospho-S6 cytoblot, 5 h, higher = more signal.
Assay [17] has as its target NADPH oxidase 2 (Homo sapiens) (UniProt P04839). The assay is described as follows: NOX2-dependent H2O2 signal modulators, primary screen, NOX inhibitor project, cell-based, HEK293-NOX2, PMA-stimulated, Amplex Red fluorescence (AID 1159). Further: test concentration not given here. As to conditions: 45 min, higher = more signal, called active from +8 up or from −8 down.
Assay [18] has as its target NADPH oxidase 4 (Homo sapiens) (UniProt Q9NPH5). The assay is described as follows: NOX4-dependent H2O2 signal modulators, primary screen, NOX inhibitor project, cell-based, HEK293-NOX4, tetracycline-induced, Amplex Red fluorescence (AID 1160). The following applies: 45 min, higher = more signal, called active from +8 up or from −8 down.
Assay [19] addresses NADPH oxidase 5 (Homo sapiens) (UniProt Q96PH1). The assay is described as follows: NOX5-dependent H2O2 signal modulators, primary screen, NOX inhibitor project, cell-based, HEK293-NOX5, Amplex Red fluorescence (AID 1161). The following applies: HEK293-NOX5, ionomycin, 45 min, higher = more signal.
Assay [20] is described as follows: A549 cell viability effects, profiling panel, calcein-AM fluorescence, 48 h, basal (AID 1162). Further: test concentration not given here. As to conditions: higher = more signal.

The source made the active and inactive calls.

Sequence of NADPH oxidase 2 (Homo sapiens) (P04839 whole entry, looked up): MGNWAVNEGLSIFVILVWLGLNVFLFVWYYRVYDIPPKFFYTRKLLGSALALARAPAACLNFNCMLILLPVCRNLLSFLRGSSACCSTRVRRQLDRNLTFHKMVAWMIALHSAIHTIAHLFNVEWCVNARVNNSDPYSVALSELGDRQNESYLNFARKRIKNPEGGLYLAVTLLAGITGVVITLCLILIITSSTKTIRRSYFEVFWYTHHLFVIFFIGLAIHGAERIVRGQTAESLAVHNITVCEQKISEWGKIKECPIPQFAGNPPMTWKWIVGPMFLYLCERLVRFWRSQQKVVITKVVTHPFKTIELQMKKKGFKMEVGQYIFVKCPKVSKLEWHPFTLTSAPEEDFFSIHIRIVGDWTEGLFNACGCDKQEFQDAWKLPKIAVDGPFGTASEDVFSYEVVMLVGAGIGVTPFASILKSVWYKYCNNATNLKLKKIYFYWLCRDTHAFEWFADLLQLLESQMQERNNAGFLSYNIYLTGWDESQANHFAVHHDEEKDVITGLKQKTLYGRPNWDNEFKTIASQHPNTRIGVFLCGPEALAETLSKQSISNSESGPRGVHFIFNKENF
Sequence of NADPH oxidase 5 (Homo sapiens) (Q96PH1 whole entry, looked up): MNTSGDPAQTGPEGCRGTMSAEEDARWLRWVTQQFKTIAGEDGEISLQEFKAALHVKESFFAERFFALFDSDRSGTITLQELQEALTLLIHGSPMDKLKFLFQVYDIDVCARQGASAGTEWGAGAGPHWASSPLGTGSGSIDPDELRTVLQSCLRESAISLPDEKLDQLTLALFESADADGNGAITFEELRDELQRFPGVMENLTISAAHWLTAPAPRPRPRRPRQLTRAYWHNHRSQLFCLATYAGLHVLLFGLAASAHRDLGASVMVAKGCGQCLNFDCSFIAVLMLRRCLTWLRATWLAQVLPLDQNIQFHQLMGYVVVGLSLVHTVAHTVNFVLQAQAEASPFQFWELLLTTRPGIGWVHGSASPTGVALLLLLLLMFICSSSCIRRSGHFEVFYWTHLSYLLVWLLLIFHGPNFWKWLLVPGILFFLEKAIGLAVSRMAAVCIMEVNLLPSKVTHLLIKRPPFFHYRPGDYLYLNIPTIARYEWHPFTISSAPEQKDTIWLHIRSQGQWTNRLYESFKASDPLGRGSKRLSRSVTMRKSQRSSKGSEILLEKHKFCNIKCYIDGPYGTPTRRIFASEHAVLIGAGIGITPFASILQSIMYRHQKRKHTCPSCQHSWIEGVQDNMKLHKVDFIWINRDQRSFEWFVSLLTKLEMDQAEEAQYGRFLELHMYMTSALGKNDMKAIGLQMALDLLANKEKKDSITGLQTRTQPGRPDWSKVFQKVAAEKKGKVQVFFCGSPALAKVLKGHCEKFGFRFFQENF
Sequence of Torsin-1A (Homo sapiens) (O14656 whole entry, looked up): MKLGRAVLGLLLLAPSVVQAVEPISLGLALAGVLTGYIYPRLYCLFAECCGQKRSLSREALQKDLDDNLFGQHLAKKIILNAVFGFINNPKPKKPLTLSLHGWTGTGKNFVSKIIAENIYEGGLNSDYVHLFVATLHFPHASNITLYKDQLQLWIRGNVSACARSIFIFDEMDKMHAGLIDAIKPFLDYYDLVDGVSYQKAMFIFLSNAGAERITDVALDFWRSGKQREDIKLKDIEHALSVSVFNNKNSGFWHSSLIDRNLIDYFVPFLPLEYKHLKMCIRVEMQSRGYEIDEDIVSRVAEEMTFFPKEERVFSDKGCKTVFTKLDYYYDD
Sequence of Streptavidin (Streptomyces avidinii) (P22629 whole entry, looked up): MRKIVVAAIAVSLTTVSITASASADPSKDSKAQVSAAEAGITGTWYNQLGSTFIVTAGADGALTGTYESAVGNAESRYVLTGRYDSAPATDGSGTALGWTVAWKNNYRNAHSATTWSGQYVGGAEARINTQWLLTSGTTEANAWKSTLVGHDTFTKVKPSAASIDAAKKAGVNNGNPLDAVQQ
Sequence of NADPH oxidase 4 (Homo sapiens) (Q9NPH5 whole entry, looked up): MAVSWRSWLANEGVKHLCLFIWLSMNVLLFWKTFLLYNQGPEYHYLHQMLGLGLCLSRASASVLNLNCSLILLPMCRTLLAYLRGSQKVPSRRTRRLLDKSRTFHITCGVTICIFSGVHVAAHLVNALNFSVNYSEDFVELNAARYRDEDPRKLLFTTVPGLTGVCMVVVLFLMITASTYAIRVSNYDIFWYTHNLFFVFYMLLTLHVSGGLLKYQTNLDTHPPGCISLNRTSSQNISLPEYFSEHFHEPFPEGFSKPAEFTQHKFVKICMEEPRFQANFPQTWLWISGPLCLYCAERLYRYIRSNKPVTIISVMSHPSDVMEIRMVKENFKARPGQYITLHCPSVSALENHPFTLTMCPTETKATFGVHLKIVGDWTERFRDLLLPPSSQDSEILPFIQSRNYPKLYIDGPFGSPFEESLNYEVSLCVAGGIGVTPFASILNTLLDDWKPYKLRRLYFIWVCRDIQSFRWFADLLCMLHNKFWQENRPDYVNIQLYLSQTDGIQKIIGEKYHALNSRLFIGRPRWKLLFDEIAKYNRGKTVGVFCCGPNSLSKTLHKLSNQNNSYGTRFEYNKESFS

For the molecule `C[C@@H](OCc1ccccc1)C1NC(=O)[C@@]23C(=O)N[C@@H](Cc4ccccc4)C2[C@H](C)[C@@]2(C)O[C@H]2C3/C=C/C/C=C\CNC(=O)[C@@H]2CCCN2C1=O` (stereo not given in full), the composite z-score in [1] was -0.13; in assay [5], -0.9; in assay [6] it was -0.192; in the assay with Torsin-1A (Homo sapiens) [7], -0.0343; with Torsin-1A (Homo sapiens) [8], 1.12; in [9], 0.558. This molecule also came in with a composite z-score in assay [11] of -0.239. In addition, the z-score was -0.866 (inactive) in assay [2]; 2.13 (inactive) in assay [3]; -1.55 (inactive) in assay [4]; 2.21 (inactive) in assay [10]; 1.49 (inactive) in [12]; 0.0899 (inactive) in assay [13]. Besides, the z-score in assay [14] is 0.933 (inactive); in [15], 0.231 (inactive); in [16] it was 0.663; in assay [17], -0.0597 (inactive); in assay [18], 0.397 (inactive); in assay [19], -0.915. Further, the z-score in assay [20] was 0.791.
Take `C=CCNC(=O)[C@@H]1[C@H]2C(=O)O[C@H](c3ccccc3)[C@H](c3ccccc3)N2[C@H](c2ccc(O)cc2)[C@@]12C(=O)Nc1ccccc12`: the composite z-score is 0.154 in assay [1]; -0.171 in [5]; -0.218 in [6]; -0.0795 in the assay with Torsin-1A (Homo sapiens) [7]; -0.264 with Torsin-1A (Homo sapiens) [8]; 1.05 in assay [9]. This molecule also yielded a composite z-score in assay [11] of -0.22. Further, the z-score in [2] was -2.84 (inactive); in assay [3] it was -0.348 (inactive); in assay [4], -1.3 (inactive); in assay [10], 1.88 (inactive); in [12], 3.11 (inactive); in assay [13] it was 0.87 (inactive). Moreover, the z-score is 0.253 (inactive) in [14]; 0.983 (inactive) in assay [15]; 0.686 in assay [16]; -0.00775 (inactive) in assay [17]; -1.9 (inactive) in assay [18]; -1.37 in [19]. Also, the z-score in [20] is 0.106.
`CCN(CC)c1ccc(N2CC=CC34O[C@@H]5C=CCOC(=O)[C@@H]5[C@H]3C(=O)N(C(CO)C(C)C)[C@@H]4C2=O)cc1` (stereo not given in full): the composite z-score in assay [1] is -0.191; in assay [5] it was -0.258; in [6], -0.391; with Torsin-1A (Homo sapiens) [7] it was -0.156; with Torsin-1A (Homo sapiens) [8] it was -0.701; in [9] it was 0.0806. Also, the composite z-score in [11] was determined as 0.189. The z-score was -0.524 (inactive) in [2]; 0.471 (inactive) in assay [3]; 0.6 (inactive) in assay [4]; 1.38 (inactive) in assay [10]; -0.185 (inactive) in [12]; -0.262 (inactive) in assay [13]. Also, the z-score in [14] was 1.21 (inactive); in assay [15], 0.135 (inactive); in [16], -0.369; in [17] it was 0.787 (inactive); in [18], 0.196 (inactive); in assay [19], 1.23. In [20], the z-score was -0.0755.
Regarding `C=CCC(OC(C)=O)[C@@H]1[C@@H](N(Cc2ccc(-c3cccc(C(F)(F)F)c3)o2)C(=O)c2ccc(-c3ccccc3)cc2)c2cc(OCCCO)ccc2N1C(=O)Cc1ccc(OC)cc1` (stereo not given in full), the composite z-score in assay [1] was 0.0578; in [5], -0.152; in assay [6], -0.273; in the assay with Torsin-1A (Homo sapiens) [7], -0.267; with Torsin-1A (Homo sapiens) [8], 0.0992; in [9] it was 0.214. Also, in assay [11], the composite z-score was -0.0501. Further, the z-score in [2] was -1.84 (inactive); in [3], 1.38 (inactive); in [4], -0.0892 (inactive); in assay [10], 1.73 (inactive); in assay [12] it was 0.963 (inactive); in [13], 0.485 (inactive). In addition, the z-score in assay [14] is 0.218 (inactive); in assay [15], -0.0843 (inactive); in [16], 0.509; in assay [17], 0.964 (inactive); in assay [18] it was 1.06 (inactive); in assay [19] it was 2.21. Also, in assay [20], the z-score is 0.161.
Take `O=C(NO)[C@]1(Cc2ccccc2)N=C(c2ccc(OCCCO)cc2)O[C@@H]1c1ccccc1`: the composite z-score is -0.229 in assay [1]; -0.585 in [5]; -0.0782 in assay [6]; -0.427 with Torsin-1A (Homo sapiens) [7]; 0.411 with Torsin-1A (Homo sapiens) [8]; -0.351 in [9]. Besides, the composite z-score in assay [11] stood at 0.0278. The z-score was -1.7 (inactive) in [2]; 3.01 (inactive) in [3]; -1.91 (inactive) in assay [4]; 3.88 (inactive) in assay [10]; 15 (active) in assay [12]; 0.971 (inactive) in [13]. Besides, the z-score is -0.479 (inactive) in assay [14]; -0.21 (inactive) in [15]; 2.81 in [16]; 0.709 (inactive) in assay [17]; 0.551 (inactive) in [18]; 2.06 in assay [19]. Besides, the z-score in [20] is 1.86.
For `CCOC(=O)C[C@H]1[C@H](OC(=O)c2ccc(-c3ccccc3)cc2)[C@@H](NC(=O)c2ccccc2)c2cc(OCCCO)ccc2N1C(=O)c1ccccc1`, the composite z-score was 0.15 in assay [1]; 0.0439 in assay [5]; 0.105 in assay [6]; 0.217 with Torsin-1A (Homo sapiens) [7]; 0.792 with Torsin-1A (Homo sapiens) [8]; 0.082 in assay [9]. The composite z-score in assay [11] is 0.167. Further, the z-score in [2] was -2.94 (inactive); in assay [3] it was 0.251 (inactive); in [4] it was -0.843 (inactive); in [10] it was 2.36 (inactive); in assay [12], 0.788 (inactive); in [13], -0.846 (inactive). Further, the z-score is -0.0889 (inactive) in [14]; -1.09 (inactive) in assay [15]; 1.58 in assay [16]; 2.09 (inactive) in [17]; 1.32 (inactive) in [18]; 3.5 in assay [19]. In addition, the z-score in assay [20] is 0.769.
Regarding `O=C(NCc1ccccc1)[C@@H]1c2ccccc2C(=O)N(Cc2ccccc2Cl)[C@H]1c1ccc(CO)cc1`, the composite z-score was 0.531 in assay [1]; 0.527 in assay [5]; -0.119 in assay [6]; 1.1 with Torsin-1A (Homo sapiens) [7]; 0.759 in the assay with Torsin-1A (Homo sapiens) [8]; 1.54 in assay [9]. Also, the composite z-score in assay [11] was found to be 0.139. The z-score in [2] is -1.32 (inactive); in assay [3], -0.152 (inactive); in assay [4], -0.918 (inactive); in [10], 2.17 (inactive); in assay [12] it was 1.79 (inactive); in [13], -0.576 (inactive). In addition, the z-score in assay [14] was -0.0527 (inactive); in [15] it was -1.17 (inactive); in assay [16], 0.894; in assay [17] it was -0.932 (inactive); in [18] it was 0.992 (inactive); in [19], -0.544. The z-score in assay [20] was 0.703.
Take `C=C(C(=O)CC[C@H](OC(C)=O)c1ccc(CO)o1)C(C)C`: the composite z-score in assay [1] is 0.0615; in assay [5], -0.469; in assay [6], 0.353; with Torsin-1A (Homo sapiens) [7], 0.154; with Torsin-1A (Homo sapiens) [8] it was -0.248; in [9], 0.937. The molecule also registered a composite z-score in assay [11] of -0.215. In addition, the z-score in assay [2] was -4.37 (inactive); in assay [3], 1.09 (inactive); in [4] it was -0.949 (inactive); in assay [10] it was 1.27 (inactive); in assay [12], 1.55 (inactive); in assay [13], -0.558 (inactive). The z-score in assay [14] is 0.68 (inactive); in assay [15], -1.83 (inactive); in [16] it was 2.5; in [17], -0.0262 (inactive); in assay [18] it was 0.382 (inactive); in assay [19], -0.706. Also, the z-score in [20] was -0.708.
